Assay results from PubChem BioAssay AID646 (Vanderbilt High Throughput Screening Facility, 2007).
Hit rate of the full screen: of about 1,900 compounds, about 15 (0.8%) were called active. Cut-off read from the data, not from the text of the source: active = luminescence above about 3900; inactive = the rest. The list is a sample of the results.

The compounds below were run against D(1A) dopamine receptor (Homo sapiens) (UniProt P21728) (assay: D1 receptor agonism without dopamine, confirmation, mechanism study for D1 allosteric modulator project, cell-based, HEK293 D1, CRE-luciferase, secondary assay 1 (AID 646)). Conditions: no dopamine, at 10 µM, active compounds read high.
Chain of D(1A) dopamine receptor (Homo sapiens) (P21728 whole entry, looked up): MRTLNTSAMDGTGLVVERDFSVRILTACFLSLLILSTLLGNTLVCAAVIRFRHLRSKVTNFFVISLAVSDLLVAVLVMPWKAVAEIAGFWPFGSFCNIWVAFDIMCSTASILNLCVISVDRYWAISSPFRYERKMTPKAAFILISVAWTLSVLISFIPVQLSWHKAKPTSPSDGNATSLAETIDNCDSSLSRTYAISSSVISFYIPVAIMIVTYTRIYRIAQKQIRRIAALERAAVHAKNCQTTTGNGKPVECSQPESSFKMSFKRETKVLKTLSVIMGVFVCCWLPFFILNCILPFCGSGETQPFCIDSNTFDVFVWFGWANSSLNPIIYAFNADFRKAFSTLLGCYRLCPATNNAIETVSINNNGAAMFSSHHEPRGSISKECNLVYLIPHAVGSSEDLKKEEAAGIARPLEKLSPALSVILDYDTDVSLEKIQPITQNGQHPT

**Q.** How did the luminescence turn out when CN(C)c1nc(N)nc(CSc2nnnn2-c2cccc3ccccc23)n1 was run?
**A.** Its luminescence is 792 (inactive).

**Q.** CCn1nc(C(=O)OCC(=O)N2c3ccccc3CC2C)c2ccccc2c1=O (stereo unspecified) was tested. Which luminescence did it give?
**A.** Its luminescence is 1520 (inactive).

**Q.** For CCC(=O)NC(=Nc1nc2ccccc2s1)NC(=O)CC, which luminescence is on record?
**A.** Its luminescence is 1420 (inactive).

**Q.** With CCOC(=O)c1cc(C)sc1NC(=O)C1CCC1 as the compound, how does the luminescence read?
**A.** Its luminescence is 2190 (inactive).

**Q.** How did the luminescence turn out when COc1nc(NCc2ccc(Cl)cc2)nc(OC)n1 was run?
**A.** Its luminescence is 1580 (inactive).

**Q.** How did the luminescence turn out when COc1ccc(-c2nnco2)cc1OC was run?
**A.** The luminescence was 1540 (inactive).

**Q.** With CCOc1ccc2c(c1)cc(CN(C(=O)CC)C1CCCCC1)c1nnnn12 as the compound, how does the luminescence read?
**A.** The luminescence was 1650 (inactive).

**Q.** CCn1c(=N)c(S(=O)(=O)c2ccc(F)cc2)cc2c(=O)n3ccccc3nc21 was tested. Which luminescence did it give?
**A.** The luminescence was 1820 (inactive).

**Q.** How did the luminescence turn out when Cn1c(=O)c2[nH]c(NCC3CCCO3)nc2n(-c2ccccc2)c1=O (stereo unspecified) was run?
**A.** Its luminescence is 1520 (inactive).

**Q.** Which luminescence does the source give for O=C(NCc1ccccn1)c1ccc2nc(-c3ccco3)c(-c3ccco3)nc2c1 here?
**A.** Its luminescence is 2040 (inactive).

**Q.** With CCn1ncc(C2=NOC(C(=O)Nc3ccccc3C(=O)OC)C2)c1C (stereo unspecified) as the compound, how does the luminescence read?
**A.** The luminescence was 1280 (inactive).

**Q.** How did the luminescence turn out when COc1ccc(S(=O)(=O)N(C)CC(=O)Nc2ccc3c(c2)OCCO3)cc1OC was run?
**A.** The luminescence was 1540 (inactive).

**Q.** Which luminescence does the source give for CCOc1ccc(-c2nnn(CC(=O)N3CCN(c4ccc(OC)cc4)CC3)n2)cc1OCC here?
**A.** Its luminescence is 1540 (inactive).

**Q.** For CCCS(=O)(=O)N1CCC(C(=O)NCCc2ccc(OC)c(OC)c2)CC1, which luminescence is on record?
**A.** The luminescence was 1810 (inactive).

**Q.** How did the luminescence turn out when Cc1ccc(C2CC(c3cccc(C)c3)n3nc(N)nc3N2)cc1 (stereo unspecified) was run?
**A.** Its luminescence is 1850 (inactive).

**Q.** With CCCn1c(=NC(C)=O)c(C(=O)OCC)cc2c(=O)n3ccccc3nc21 as the compound, how does the luminescence read?
**A.** Its luminescence is 1630 (inactive).

**Q.** COc1ccc(S(=O)(=O)Nc2ccc(S(=O)(=O)N3CCCCC3)cc2)cc1OC was tested. Which luminescence did it give?
**A.** The luminescence was 1540 (inactive).

**Q.** How did the luminescence turn out when CCOC(=O)/C=c1\s/c(=C\c2ccccc2OC)c(=O)n1CC(=O)N1CCOCC1 was run?
**A.** Its luminescence is 1600 (inactive).

**Q.** With FC(F)(F)c1cc(-c2ccco2)nc(N2CCOCC2)n1 as the compound, how does the luminescence read?
**A.** Its luminescence is 1540 (inactive).

**Q.** How did the luminescence turn out when Cc1ccc(S(=O)(=O)c2c(N)n(C)c3nc4ccccc4nc23)cc1 was run?
**A.** The luminescence was 1580 (inactive).

**Q.** For CC(=O)c1ccc(Oc2cc(C)nc(-n3nc(C)cc3C)n2)cc1, which luminescence is on record?
**A.** The luminescence was 1560 (inactive).

**Q.** With CCCCc1c(O)nc2n(c1=O)CCS2 as the compound, how does the luminescence read?
**A.** Its luminescence is 1610 (inactive).

**Q.** Which luminescence does the source give for CCNc1nc(NCC)nc(N(C)n2cnnc2)n1 here?
**A.** The luminescence was 1760 (inactive).

**Q.** For CCCSc1nc2c(c(=O)[nH]c(=O)n2C)n1CCc1ccccc1, which luminescence is on record?
**A.** The luminescence was 1480 (inactive).

**Q.** CCOc1cccc(-n2nnnc2-c2ccc(OC)cc2)c1 was tested. Which luminescence did it give?
**A.** The luminescence was 1540 (inactive).

**Q.** COc1ccc(Nc2cc(C)nc(-n3nc(C)cc3C)n2)cc1 was tested. Which luminescence did it give?
**A.** The luminescence was 1750 (inactive).
